Measured values: PubChem BioAssay (EPA / NIEHS)
Inconclusive results are not listed. Active and inactive are the calls of the source. How the source made its calls, unless noted: active means hit-call score of the fitted dose curve at least 0.9, where 1 is the maximum; inactive means score below 0.9.

Legend:
[1] = target: Glucocorticoid receptor (Homo sapiens) (UniProt P04150); assay: ATG_GR_TRANS: Attagene TRANS-FACTORIAL HepG2 Assay for human Glucocorticoid Receptor (GR) (AID 2282978; active means hit-call score of the fitted dose curve at least 0.9, where 1 is the maximum;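 further: activators score as hits since higher reporter transcript over DMSO is fitted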); settings: HepG2 Attagene TRANS GR reporter, mRNA transcription
Chain of Glucocorticoid receptor (Homo sapiens) (P04150 whole entry, looked up, the tested form may be a part): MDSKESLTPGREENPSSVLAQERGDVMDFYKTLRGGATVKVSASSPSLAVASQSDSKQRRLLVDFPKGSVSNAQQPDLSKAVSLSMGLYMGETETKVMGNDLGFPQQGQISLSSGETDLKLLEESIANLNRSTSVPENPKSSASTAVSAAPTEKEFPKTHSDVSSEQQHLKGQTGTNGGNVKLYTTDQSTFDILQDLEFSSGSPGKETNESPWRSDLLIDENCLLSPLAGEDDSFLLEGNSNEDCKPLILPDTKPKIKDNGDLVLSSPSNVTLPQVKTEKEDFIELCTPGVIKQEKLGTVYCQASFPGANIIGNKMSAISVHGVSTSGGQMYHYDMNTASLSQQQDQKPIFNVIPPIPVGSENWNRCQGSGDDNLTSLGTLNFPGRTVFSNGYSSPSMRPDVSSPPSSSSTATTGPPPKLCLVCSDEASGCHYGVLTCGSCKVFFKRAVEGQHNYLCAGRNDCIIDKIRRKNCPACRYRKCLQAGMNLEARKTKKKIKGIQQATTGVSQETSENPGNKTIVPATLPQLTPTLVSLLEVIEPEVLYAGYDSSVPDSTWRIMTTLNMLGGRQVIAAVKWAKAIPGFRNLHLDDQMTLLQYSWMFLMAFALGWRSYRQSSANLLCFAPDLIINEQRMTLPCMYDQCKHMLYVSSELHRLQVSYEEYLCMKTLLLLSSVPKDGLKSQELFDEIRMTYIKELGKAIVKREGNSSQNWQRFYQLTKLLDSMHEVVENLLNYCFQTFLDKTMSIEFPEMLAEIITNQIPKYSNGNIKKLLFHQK
Outline: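 HepG2 cells transiently transfected with multiplexed reporter units in which chimeric NR-GAL4 proteins drive GAL4-UAS reporters; 24 h compound exposure. Reporter mRNA measured by RT-PCR, 6-FAM labelling, HpaI digestion and capillary electrophoresis; gain-of-signal fitted versus DMSO.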

[2] = target: Oxysterols receptor LXR-alpha (Homo sapiens) (UniProt Q13133); assay: ATG_LXRa_TRANS: Attagene TRANS-FACTORIAL HepG2 Assay for human Liver X Receptor alpha (LXRa) (AID 2282980; active means hit-call score of the fitted dose curve at least 0.9, where 1 is the maximum); settings: HepG2 Attagene TRANS reporter, LXRa transactivation
Chain of Oxysterols receptor LXR-alpha (Homo sapiens) (Q13133 whole entry, looked up, the tested form may be a part): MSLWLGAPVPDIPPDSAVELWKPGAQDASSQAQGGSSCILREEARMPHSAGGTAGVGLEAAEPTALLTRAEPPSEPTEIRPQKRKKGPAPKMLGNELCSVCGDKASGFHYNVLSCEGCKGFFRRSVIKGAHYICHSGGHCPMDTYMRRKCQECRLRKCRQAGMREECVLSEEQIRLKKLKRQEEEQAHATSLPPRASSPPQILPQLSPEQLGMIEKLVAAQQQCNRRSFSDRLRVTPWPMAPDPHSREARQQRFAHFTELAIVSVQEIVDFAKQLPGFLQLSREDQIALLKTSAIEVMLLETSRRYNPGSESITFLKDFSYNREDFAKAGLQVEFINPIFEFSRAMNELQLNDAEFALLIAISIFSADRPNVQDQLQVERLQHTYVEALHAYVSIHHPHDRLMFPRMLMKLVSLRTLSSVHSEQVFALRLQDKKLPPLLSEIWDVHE
Outline: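 In this multiplexed TRANS system, compounds act on HepG2 cells carrying GAL4-UAS reporter units and a receptor-GAL4 fusion for 24 h. Induced reporter RNA is amplified, fluorescently labelled and sized by capillary electrophoresis, with DMSO as baseline.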

[3] = target: Oxysterols receptor LXR-beta (Homo sapiens) (UniProt P55055); assay: ATG_LXRb_TRANS: Attagene TRANS-FACTORIAL HepG2 Assay for human Liver X Receptor beta (LXRb) (AID 2282981; active means hit-call score of the fitted dose curve at least 0.9, where 1 is the maximum); settings: HepG2 Attagene TRANS GAL4-LXRb reporter, mRNA
Chain of Oxysterols receptor LXR-beta (Homo sapiens) (P55055 whole entry, looked up, the tested form may be a part): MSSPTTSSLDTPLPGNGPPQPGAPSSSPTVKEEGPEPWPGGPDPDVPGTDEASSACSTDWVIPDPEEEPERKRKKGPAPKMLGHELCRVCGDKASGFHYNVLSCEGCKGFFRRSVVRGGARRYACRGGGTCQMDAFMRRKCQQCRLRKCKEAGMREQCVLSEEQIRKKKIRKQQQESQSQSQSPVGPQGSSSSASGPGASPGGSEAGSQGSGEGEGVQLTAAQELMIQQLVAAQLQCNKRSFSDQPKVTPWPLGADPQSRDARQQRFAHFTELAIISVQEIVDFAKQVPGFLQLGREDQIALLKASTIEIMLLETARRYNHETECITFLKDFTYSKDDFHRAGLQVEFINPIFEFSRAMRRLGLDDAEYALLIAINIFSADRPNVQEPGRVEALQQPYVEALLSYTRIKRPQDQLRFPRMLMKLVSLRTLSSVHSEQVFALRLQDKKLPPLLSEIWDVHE
Outline: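 Transient transfection HepG2 (multiplexed RTUs, GAL4-UAS); NR-Gal4 chimera; 24 h exposure; RNA → RT-PCR → 6-FAM primer extension → HpaI → CE; increase vs DMSO.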

[4] = ATG_M_06_TRANS: Attagene TRANS-FACTORIAL HepG2 Assay for M06 Transcription Factor (Internal Marker) (AID 2282983; active means hit-call score of the fitted dose curve at least 0.9, where 1 is the maximum;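 further: reporter transcript level by RT-PCR then capillary electrophoresis fluorescence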); settings: HepG2 Attagene TRANS M06 internal marker reporter
Outline: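 Internal-marker background readout from a multiplexed TRANS reporter system in HepG2; 24 h dosing; mRNA induction quantified by RT-PCR plus capillary electrophoresis fluorescence; DMSO as negative control and baseline.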

[5] = target: Nuclear receptor subfamily 4 group A member 2 (Homo sapiens) (UniProt P43354); assay: ATG_NURR1_TRANS: Attagene TRANS-FACTORIAL HepG2 Assay for human Nuclear Receptor Related Protein 1 (NURR1) (AID 2282985; active means hit-call score of the fitted dose curve at least 0.9, where 1 is the maximum); settings: HepG2 Attagene TRANS reporter, mRNA readout
Chain of Nuclear receptor subfamily 4 group A member 2 (Homo sapiens) (P43354 whole entry, looked up, the tested form may be a part): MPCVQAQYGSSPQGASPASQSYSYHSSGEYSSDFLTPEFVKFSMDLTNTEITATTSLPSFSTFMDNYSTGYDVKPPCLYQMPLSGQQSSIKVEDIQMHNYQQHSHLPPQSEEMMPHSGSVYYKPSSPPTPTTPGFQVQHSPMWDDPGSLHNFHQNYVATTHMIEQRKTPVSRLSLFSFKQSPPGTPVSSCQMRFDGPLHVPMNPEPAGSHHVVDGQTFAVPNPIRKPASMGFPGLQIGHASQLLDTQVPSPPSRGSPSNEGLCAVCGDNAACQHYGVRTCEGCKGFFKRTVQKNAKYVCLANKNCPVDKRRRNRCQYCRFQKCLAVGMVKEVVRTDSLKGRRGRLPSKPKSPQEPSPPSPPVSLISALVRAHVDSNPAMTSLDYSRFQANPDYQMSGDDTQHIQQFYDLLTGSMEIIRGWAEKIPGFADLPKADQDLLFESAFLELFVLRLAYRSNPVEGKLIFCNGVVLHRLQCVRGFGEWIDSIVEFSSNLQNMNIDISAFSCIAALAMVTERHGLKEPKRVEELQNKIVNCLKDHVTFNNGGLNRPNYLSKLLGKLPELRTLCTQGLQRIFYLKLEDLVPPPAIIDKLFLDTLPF
Outline: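 Transient transfection of HepG2, human liver cells, with multiple GAL4-UAS reporter transcription units. Cells dosed 24 h, RNA isolated, reverse-transcribed, PCR-amplified, FAM-labelled, HpaI-digested, sized by capillary electrophoresis. DMSO served as negative control.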

[6] = target: Nuclear respiratory factor 1 (Homo sapiens) (UniProt Q16656); assay: ATG_NRF1_CIS: Attagene CIS-FACTORIAL HepG2 Assay for human Nuclear Respiratory Factor 1 (NRF1) Orphan Gene (AID 2282987); settings: HepG2 NRF1 cis-element reporter, Attagene multiplex; actives raise or lower the signal
Chain of Nuclear respiratory factor 1 (Homo sapiens) (Q16656 whole entry, looked up): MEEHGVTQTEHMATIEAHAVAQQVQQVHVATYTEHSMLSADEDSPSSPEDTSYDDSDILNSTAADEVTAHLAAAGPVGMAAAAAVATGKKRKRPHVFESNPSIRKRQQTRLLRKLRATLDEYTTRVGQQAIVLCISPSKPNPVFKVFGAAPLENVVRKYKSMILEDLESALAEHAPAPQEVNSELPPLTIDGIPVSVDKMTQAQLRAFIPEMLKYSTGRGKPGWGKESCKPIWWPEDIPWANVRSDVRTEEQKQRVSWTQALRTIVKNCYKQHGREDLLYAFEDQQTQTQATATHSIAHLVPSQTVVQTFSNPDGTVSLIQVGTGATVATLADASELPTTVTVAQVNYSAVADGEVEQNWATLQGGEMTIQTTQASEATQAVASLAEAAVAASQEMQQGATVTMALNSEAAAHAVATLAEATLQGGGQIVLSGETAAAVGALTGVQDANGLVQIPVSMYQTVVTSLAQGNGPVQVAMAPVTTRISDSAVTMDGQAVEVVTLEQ
Outline: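 HepG2 cells transiently transfected with multiple reporter transcription units under cis-regulatory promoter control, so endogenous transcription-factor activity is read. After 24 h compound exposure, reporter mRNA quantified by RT-PCR, fluorescent labelling, HpaI digestion and capillary electrophoresis; bidirectional fitting versus DMSO.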

[7] = ATG_NFI_CIS: Attagene CIS-FACTORIAL HepG2 Assay for human Nuclear Factor I (NFI) (AID 2282989); settings: HepG2 cis-regulatory reporter, NFI response element transcription; actives raise or lower the signal
Outline: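 Cells: human liver HepG2, transiently transfected with promoter-regulated reporter transcription units. Exposure 24 h. Detection: fluorescent RT-PCR products separated by capillary electrophoresis, normalised to DMSO negative control.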

[8] = ATG_NF_kB_CIS: Attagene CIS-FACTORIAL HepG2 Assay for human Nuclear Factor Kappa B (NF-kB) (AID 2282991); settings: HepG2 Attagene cis-factorial NF-kB reporter mRNA; actives raise or lower the signal
Outline: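 HepG2 cells transiently transfected with multiplexed cis-element reporter units measuring endogenous transcription factor activity; reporter mRNA read 24 h after dosing by RT-PCR, fluorescent labelling, HpaI digestion and capillary electrophoresis. Bidirectional fit against DMSO baseline.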

[9] = ATG_NRF2_ARE_CIS: Attagene CIS-FACTORIAL HepG2 Assay for human Nuclear Factor Erythroid 2 Related Factor 2 (NFR2) response to Antioxidant Response Elements (ARE) (AID 2282992); settings: HepG2 Attagene ARE/NRF2 reporter, transcription factor activity; actives raise or lower the signal;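 on AC50: reporter mRNA level measured by RT-PCR and capillary electrophoresis fluorescence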
Outline: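 HepG2 cells transiently transfected with multiplexed cis-element reporter constructs, 24 h after chemical dosing; reporter mRNA quantified by RT-PCR, fluorescent primer extension, HpaI digestion and capillary electrophoresis. Bidirectional fit relative to DMSO.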

[10] = ATG_Oct_MLP_CIS: Attagene CIS-FACTORIAL HepG2 Assay for human Octamer-Binding Transcription Factor (Oct) (AID 2282993); settings: HepG2 Attagene cis-factorial Oct reporter, mRNA; actives raise or lower the signal
Outline: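 HepG2, transient MRTU transfection, cis promoter elements; 24 h dosing; RT-PCR/CE fluorescence read-out of reporter mRNA; fit both directions vs DMSO.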

[11] = target: Cellular tumor antigen p53 (Homo sapiens) (UniProt P04637); assay: ATG_p53_CIS: Attagene CIS-FACTORIAL HepG2 Assay for human p53 Transcription Factor (AID 2282994); settings: HepG2 p53 cis-element reporter, Attagene mRNA; actives raise or lower the signal
Chain of Cellular tumor antigen p53 (Homo sapiens) (P04637 whole entry, looked up): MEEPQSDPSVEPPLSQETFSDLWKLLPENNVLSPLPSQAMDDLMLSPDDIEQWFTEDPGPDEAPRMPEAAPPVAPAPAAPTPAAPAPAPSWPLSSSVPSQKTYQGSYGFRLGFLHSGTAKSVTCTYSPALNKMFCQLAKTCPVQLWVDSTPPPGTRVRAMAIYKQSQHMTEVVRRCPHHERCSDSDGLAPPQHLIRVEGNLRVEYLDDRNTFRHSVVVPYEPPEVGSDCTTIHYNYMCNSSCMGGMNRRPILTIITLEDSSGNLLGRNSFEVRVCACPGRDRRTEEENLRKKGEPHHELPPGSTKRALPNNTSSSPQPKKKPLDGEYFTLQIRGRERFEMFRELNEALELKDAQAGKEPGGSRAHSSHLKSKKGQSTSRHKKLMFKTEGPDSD
Outline: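 HepG2 cells transiently transfected with cis-regulated multiple reporter transcription units, dosed 24 h. Reporter mRNA measured by RT-PCR, 6-FAM primer extension, HpaI digestion and capillary electrophoresis; bidirectional fit relative to DMSO.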

[12] = BSK_3C_TissueFactor: BioMAP Diversity Plus: 3C Assay for Tissue Factor Biomarker Activity (AID 2282997); settings: BioMAP 3C HUVEC, tissue factor biomarker readout; actives raise or lower the signal
Outline: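 Endothelial monolayers (human umbilical vein, primary) are dosed, incubated 24 h, and assayed for Tissue Factor by ELISA; DMSO serves as negative control for bidirectional fitting.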

[13] = BSK_3C_uPAR: BioMAP Diversity Plus: 3C Assay for Urokinase-type plasminogen activator receptor (uPAR) Biomarker Activity (AID 2282998); settings: BioMAP 3C HUVEC, uPAR biomarker ELISA; actives raise or lower the signal
Outline: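 A multiplexed primary-cell system built on human umbilical vein endothelium was used, with chemical present for 24 h before reading. Cell-surface uPAR was detected by ELISA; signal change in either direction counted against DMSO.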

[14] = BSK_3C_VCAM1: BioMAP Diversity Plus: 3C Assay for Vascular cell adhesion molecule 1 (VCAM1) Biomarker Activity (AID 2282999); settings: BioMAP 3C HUVEC, VCAM1 ELISA, cytokine-stimulated; actives raise or lower the signal
Outline: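 Endothelial cells from human umbilical vein are treated with test chemical. At 24 h, VCAM-1 is measured by ELISA, and responses in either direction are fitted relative to DMSO.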

[15] = BSK_4H_Eotaxin3: BioMAP Diversity Plus: 4H Assay for Eotaxin 3 Biomarker Activity (AID 2283000); settings: primary human endothelial cells (HUVEC); actives raise or lower the signal
Outline: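 ELISA quantitation of CCL26 (Eotaxin-3) protein from chemically dosed human vascular endothelial cells at 24 h; increases and decreases both scored relative to DMSO-treated baseline.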

[16] = target: Myc proto-oncogene protein (Homo sapiens) (UniProt P01106); assay: ATG_Myc_CIS: Attagene CIS-FACTORIAL HepG2 Assay for human Myelocytomatosis (Myc) Proto-Oncogene Transcription Factor (AID 2282990); settings: HepG2, Attagene cis-reporter transcription factor activity; actives raise or lower the signal
Chain of Myc proto-oncogene protein (Homo sapiens) (P01106 whole entry, looked up): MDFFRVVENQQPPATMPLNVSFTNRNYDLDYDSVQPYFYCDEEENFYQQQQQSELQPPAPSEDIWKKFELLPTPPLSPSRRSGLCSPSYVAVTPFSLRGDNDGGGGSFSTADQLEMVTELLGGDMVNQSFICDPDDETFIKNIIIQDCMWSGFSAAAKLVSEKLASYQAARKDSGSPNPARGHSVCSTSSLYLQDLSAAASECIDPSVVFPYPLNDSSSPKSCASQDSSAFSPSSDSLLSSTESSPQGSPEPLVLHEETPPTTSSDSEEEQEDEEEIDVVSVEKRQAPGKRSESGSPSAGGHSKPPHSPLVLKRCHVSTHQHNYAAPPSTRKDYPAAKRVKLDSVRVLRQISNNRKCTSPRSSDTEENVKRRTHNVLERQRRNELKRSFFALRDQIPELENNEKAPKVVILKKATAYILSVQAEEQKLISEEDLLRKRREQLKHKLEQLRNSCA
Outline: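 HepG2, transient MRTU transfection (cis promoters, endogenous TFs); 24 h dosing; TriZol RNA → oligo(dT) RT → PCR → 6-FAM primer extension → HpaI cut → CE. Bidirectional fit vs DMSO.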

[17] = target: Transcriptional activator Myb (Homo sapiens) (UniProt P10242); assay: ATG_Myb_CIS: Attagene CIS-FACTORIAL HepG2 Assay for human Myeloblastosis (Myb) Proto-Oncogene Transcription Factor (AID 2282986); settings: HepG2 Attagene CIS-FACTORIAL Myb reporter transcription; actives raise or lower the signal
Chain of Transcriptional activator Myb (Homo sapiens) (P10242 whole entry, looked up): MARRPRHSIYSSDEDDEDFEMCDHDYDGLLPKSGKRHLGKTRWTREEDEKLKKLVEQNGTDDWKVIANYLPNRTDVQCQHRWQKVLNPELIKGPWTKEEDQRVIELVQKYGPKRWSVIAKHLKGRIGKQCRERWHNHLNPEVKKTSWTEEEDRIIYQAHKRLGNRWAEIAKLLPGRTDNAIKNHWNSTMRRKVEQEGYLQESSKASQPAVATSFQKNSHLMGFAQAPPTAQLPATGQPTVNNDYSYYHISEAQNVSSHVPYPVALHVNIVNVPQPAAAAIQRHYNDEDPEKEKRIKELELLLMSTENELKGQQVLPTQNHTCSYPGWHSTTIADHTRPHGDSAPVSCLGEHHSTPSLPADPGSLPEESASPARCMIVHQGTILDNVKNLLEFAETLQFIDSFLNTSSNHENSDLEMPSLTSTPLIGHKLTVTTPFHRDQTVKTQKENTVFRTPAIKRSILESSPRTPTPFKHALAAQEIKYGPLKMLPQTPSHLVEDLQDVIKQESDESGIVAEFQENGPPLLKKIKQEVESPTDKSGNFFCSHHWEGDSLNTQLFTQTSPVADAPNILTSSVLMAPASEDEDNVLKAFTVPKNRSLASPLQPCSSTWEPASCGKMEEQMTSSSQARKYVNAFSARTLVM
Outline: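 HepG2 cells were transiently transfected with cis-regulated multiple reporter transcription units reflecting endogenous Myb activity, then exposed to compound for 24 hours. Reporter mRNA was measured by RT-PCR with capillary electrophoresis; bidirectional fitting versus DMSO baseline.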

[18] = ATG_M_32_TRANS: Attagene TRANS-FACTORIAL HepG2 Assay for M32 Transcription Factor (Internal Marker) (AID 2282984; active means hit-call score of the fitted dose curve at least 0.9, where 1 is the maximum;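 further: transcript level of a background control reporter unit measured by RT-PCR and capillary electrophoresis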); settings: HepG2 Attagene TRANS M32 internal marker reporter
Outline: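 Measures reporter mRNA induction in human HepG2 liver cells after 24 h chemical treatment. Transcripts from transiently transfected GAL4-UAS reporter units are amplified, fluorescently labelled and sized by capillary electrophoresis; gain of signal relative to DMSO.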

Measured: AC50

CC(=O)Oc1ccccc1C(=O)O
active: [2] 71.6 µM | [3] 100 µM | [5] 100 µM | [9] 68 µM | [10] 177 µM
not listed: [16] | [17] | [18]
inactive: all other assays above

NCCO
not listed: [1] | [2] | [4] | [6] | [8] | [17] | [18]
inactive: all other assays above

c1cc(-c2ccncc2)ccn1
not listed: [1] | [3] | [4] | [16] | [17] | [18]
inactive: all other assays above

CC(=O)OCCOCCOCCOC(C)=O
not listed: [1] | [2] | [5] | [8] | [18]
inactive: all other assays above

Cc1cccc([N+](=O)[O-])c1C
not listed: [1] | [2] | [3] | [6] | [16] | [17]
inactive: all other assays above

Nc1ccc2c(c1)C(=O)c1ccccc1C2=O
active: [9] 3.98 µM | [13] 6.96 µM
not listed: [1] | [2] | [6] | [16] | [18]
inactive: all other assays above

CCCCOC(=O)CCCCCCCCC(=O)OCCCC
active: [11] 156 µM
not listed: [1] | [2] | [3] | [4] | [5] | [6] | [18]
inactive: all other assays above

CCOC(=O)CCC(=O)OCC
inactive: [4] | [7] | [9] | [10] | [11] | [12] | [13] | [14] | [15]

O=C(O)Cc1ccccc1Nc1c(Cl)cccc1Cl
not listed: [1] | [2] | [3] | [4] | [8] | [16]
inactive: all other assays above

O=c1c(O)c(-c2ccc(O)c(O)c2)oc2cc(O)cc(O)c12
active: [9] 27 µM | [11] 65.6 µM | [12] 15.6 µM | [13] 13.7 µM | [14] 32 µM | [15] 24.4 µM
inactive: [2] | [3] | [18] | [5] | [7] | [8] | [10]

Oc1ccc2c(c1)OC[C@@H](N1CCC(O)(c3ccc(F)cc3)CC1)[C@H]2O
active: [9] 23.4 µM | [10] 27.1 µM
inactive: [4] | [5] | [7] | [8] | [11] | [12] | [13] | [14] | [15]

CCCCCCCCCCO
active: [8] 144 µM | [9] 158 µM | [10] 173 µM
not listed: [1] | [2] | [3] | [5] | [18]
inactive: all other assays above

CC(=O)C(C)=CC1C(C)=CCCC1(C)C (configuration not stated)
not listed: [1] | [2] | [3] | [8] | [17]
inactive: all other assays above

CNC(=O)[C@H]1O[C@@H](n2cnc3c(NCc4cc(Cl)ccc4OCc4cc(C)no4)ncnc32)[C@H](O)[C@@H]1N
not listed: [1] | [3] | [5] | [16] | [17] | [18]
inactive: all other assays above

CN1CCCC1=O
not listed: [1] | [8] | [16] | [18]
inactive: all other assays above

CCCCCCCC=O
not listed: [1] | [2] | [6] | [16] | [18]
inactive: all other assays above
